Assay results taken from PubChem BioAssay AID1159580 (chemical genetic matrix, 2015).
Where “and” joins values, the source holds several entries; their conditions need not be identical. Equal values may be shown once. Out of some 5,500 compounds screened, about 2,000 (36%) were called active. Inconclusive results (about 18%) are left out. Cut-off read from the data, not from the text of the source: active = normalized growth mostly below about 0.91 (no sharp cut-off); inconclusive = no clear call, values can overlap the other calls; inactive = mostly above about 0.92. Some of the results follow.

Assay: chemical genetic growth profiling, strain panel (AID 1159580);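 note: tested at 20 µM; growth read once vehicle control cultures reached saturation at 30 °C; 1 = growth at the plate median or of vehicle wells; lower values mean less growth of the strain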
Conditions: S. cerevisiae deletion strains, growth OD

Measured: normalized growth

CCN(CC)C(=S)SSC(=S)N(CC)CC
active: locus YAL013W, strain DEP1, active compounds read low 0.0629 and 0.897 | locus YAL021C, strain ccr4, active compounds read low 0.0672 | locus YAL026C, strain drs2, active compounds read low 0.0682 | locus YAL030W, strain snc1, active compounds read low 0.0564 | locus YAL040C, strain CLN3, active compounds read low 0.308 | locus YBL061C, strain skt5, active compounds read low 0.062 | locus YBR009C, strain hhf1, active compounds read low 0.0652 | locus YBR021W, strain FUR4, active compounds read low 0.0934 | locus YBR023C, strain chs3, active compounds read low 0.0638 | locus YBR171W, strain sec66, active compounds read low 0.0771 | locus YBR229C, strain ROT2, active compounds read low 0.426 | locus YBR231C, strain swc5, active compounds read low 0.0656 | locus YBR279W, strain paf1, active compounds read low 0.063 | locus YCL011C, strain gbp2, active compounds read low 0.0576 | locus YCL016C, strain dcc1, active compounds read low 0.065 | locus YCL029C, strain bik1, active compounds read low 0.135 | locus YCL061C, strain MRC1 (second series), active compounds read low 0.936 | locus YCL061C, strain MRC1, active compounds read low 0.0667 | locus YCL069W, strain vba3, active compounds read low 0.0629 | locus YCR088W, strain abp1, active compounds read low 0.062 | locus YDL005C, strain med2, active compounds read low 0.0753 | locus YDL035C, strain GPR1, active compounds read low 0.0484 | locus YDL040C, strain nat1, active compounds read low 0.0568 | locus YDL074C, strain BRE1, active compounds read low 0.0817 | locus YDL101C, strain DUN1, active compounds read low 0.068 | locus YDL134C, strain PPH21, active compounds read low 0.0516 | locus YDL185W, strain tfp1, active compounds read low 0.788 | locus YDL192W, strain arf1, active compounds read low 0.0621 | locus YDR001C, strain nth1, active compounds read low 0.0666 | locus YDR069C, strain doa4, active compounds read low 0.0647 | locus YDR101C, strain arx1, active compounds read low 0.101 | locus YDR137W, strain rgp1, active compounds read low 0.0968 | locus YDR150W, strain NUM1, active compounds read low 0.0605 | locus YDR159W, strain sac3, active compounds read low 0.0932 | locus YDR162C, strain NBP2, active compounds read low 0.0518 | locus YDR195W, strain ref2 0.121 | locus YDR297W, strain sur2, active compounds read low 0.0658 | locus YDR318W, strain mcm21, active compounds read low 0.0632 | locus YDR334W, strain swr1, active compounds read low 0.066 | locus YDR335W, strain msn5, active compounds read low 0.0613 | locus YDR388W, active compounds read low 0.0574 | locus YDR392W, strain spt3, active compounds read low 0.103 | locus YDR502C, strain sam2, active compounds read low 0.0592 | locus YEL003W, strain gim4, active compounds read low 0.0548 | locus YEL037C, strain rad23, active compounds read low 0.0581 | locus YEL061C, strain CIN8 (second series), active compounds read low 0.0638 | locus YEL061C, strain CIN8, active compounds read low 0.0531 | locus YER015W, strain faa2, active compounds read low 0.0589 | locus YER016W, strain bim1, active compounds read low 0.0621 | locus YER110C, active compounds read low 0.0748 | locus YER111C, strain swi4, active compounds read low 0.0842 | locus YER155C, strain BEM2 (second series), active compounds read low 0.092 | locus YER155C, strain BEM2, active compounds read low 0.0787 | locus YER167W, strain BCK2, active compounds read low 0.0526 | locus YFR010W, strain ubp6, active compounds read low 0.0704 | locus YGL078C, strain dbp3, active compounds read low 0.0558 | locus YGL086W, strain mad1, active compounds read low 0.0539 | locus YGL167C, strain pmr1, active compounds read low 0.0736 | locus YGL173C, strain kem1, active compounds read low 0.0686 | locus YGL227W, strain vid30, active compounds read low 0.0649 | locus YGL240W, strain doc1, active compounds read low 0.0818 | locus YGL248W, strain PDE1, active compounds read low 0.0479 | locus YGL253W, strain hxk2, active compounds read low 0.0556 | locus YGR078C, strain PAC10, active compounds read low 0.0528 | locus YGR135W, strain pre9, active compounds read low 0.0614 | locus YGR229C, strain SMI1, active compounds read low 0.0585 and 0.186 | locus YGR252W, strain gcn5, active compounds read low 0.111 | locus YHR013C, strain ard1, active compounds read low 0.114 | locus YHR027C, strain rpn1, active compounds read low 0.0617 | locus YHR030C, strain SLT2, active compounds read low 0.0521 and 0.114 | locus YHR079C, strain IRE1 (second series), active compounds read low 0.0828 | locus YHR079C, strain IRE1, active compounds read low 0.111 | locus YHR094C, strain hxt1, active compounds read low 0.0606 | locus YHR129C, strain ARP1, active compounds read low 0.0581 | locus YHR142W, strain chs7, active compounds read low 0.0762 | locus YHR200W, strain rpn10, active compounds read low 0.0631 | locus YIL066C, strain RNR3, active compounds read low 0.0508 | locus YIL073C, strain SPO22, active compounds read low 0.104 | locus YIL125W, strain kgd1, active compounds read low 0.0593 | locus YIR030C, strain dcg1, active compounds read low 0.0587 | locus YJL092W, strain hpr5, active compounds read low 0.0611 | locus YJL095W, strain BCK1 (second series), active compounds read low 0.0583 | locus YJL095W, strain BCK1, active compounds read low 0.0582 and 0.114 | locus YJL115W, strain asf1, active compounds read low 0.0765 | locus YJL129C, strain trk1, active compounds read low 0.0869 | locus YJL134W, strain LCB3, active compounds read low 0.0503 | locus YJL154C, strain vps35, active compounds read low 0.0608 | locus YJL164C, strain tpk1, active compounds read low 0.0649 | locus YJL166W, strain qcr8, active compounds read low 0.0615 | locus YJL168C, strain set2, active compounds read low 0.0602 | locus YJL187C, strain SWE1 (second series), active compounds read low 0.102 | locus YJL187C, strain SWE1, active compounds read low 0.0577 | locus YJR043C, strain POL32, active compounds read low 0.0598 | locus YJR066W, strain TOR1, active compounds read low 0.00329
inactive: locus YDR363W, strain ESC2, active compounds read low 0.997
